Results filed as inconclusive are left out. Entries that show only a call come without a potency. Activity calls are given as the source filed them. Calls come from the whole dose curve; as a rule, active = well fitted cell-killing curve with a large enough effect in the repeat runs; inconclusive = weak or mixed curves, or effect the other way; inactive = flat fitted curve, though single readings scatter.
Potency is the fitted concentration of half-maximal effect.

The nature of this assay: qHTS assay to identify small molecule antagonists of the retinoid acid receptor (RAR) signaling pathway - cell viability counter screen (AID 1159551). Note: nearly all actives have a fitted effect of over 35% in size. To be noted: C3RL4 cells viability, ATP luminescence (CellTiter-Glo), 6 h; series mostly up to 92.4 µM. In short, it runs like this:
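In this counter screen, the RARE-luciferase line C3RL4 was exposed for 6 h at 37 C and 5% CO2 to compounds with retinol at 1 uM final. Cellular ATP, read by luminescence, served as the viability measure.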
Background: Quantitative high-throughput screening tests each substance at several concentrations.
Regarding `CC(=O)[O-].[Tl+]`, the Potency result is “inactive”. To `Nc1ccc(Sc2ccc(N)cc2)cc1` belongs “inactive”. For `O=C(CCl)C(Cl)Cl`, the Potency entry was “inactive”.

For the molecule `CC(C)(C)c1cc([N+](=O)[O-])cc(C(C)(C)C)c1O`, the Potency result was “inactive”. As for `Oc1c(Br)c(Br)c(Br)c(Br)c1Br`, the Potency entry is “inactive”. As to `ClC1=C(Cl)[C@]2(Cl)[C@@H]3[C@@H]4C[C@@H]([C@H]5O[C@@H]45)[C@@H]3[C@@]1(Cl)C2(Cl)Cl`, the Potency was 61.1 µM (active).

Consider `CC(C)N1C(=O)N(c2ccccc2)CSC1=NC(C)(C)C`, for which the Potency entry was “inactive”. For the molecule `N#Cc1ccc(O)cc1`, the Potency result was “inactive”. To `CCCCOCN(C(=O)CCl)c1c(CC)cccc1CC` belongs “inactive”; to `CC(C)Oc1cccc(NC(=O)c2ccccc2C(F)(F)F)c1`, “inactive”; to `C[C@@H]1O[C@@H](O[C@@H]2C=C3CC[C@@H]4[C@H](CC[C@]5(C)[C@@H](c6ccc(=O)oc6)CC[C@]45O)[C@@]3(C)CC2)[C@H](O)[C@H](O)[C@H]1O`, “inactive”. To `Fc1ccc(Oc2ccnc3cc(Cl)cc(Cl)c23)cc1` belongs “inactive”; to `CCN(CC)c1c([N+](=O)[O-])cc(C(F)(F)F)c(N)c1[N+](=O)[O-]`, “inactive”; to `CNC(C)Cc1ccc2c(c1)OCO2` (stereo not given), “inactive”.

On to `CC[C@H]1C[C@@H]2C[C@H]3c4[nH]c5ccc(OC)cc5c4CCN(C2)[C@@H]13`, for which the Potency entry is “inactive”. Turning to `S=C=Nc1cccc2ccccc12`, the Potency result was “inactive”. For `CN(C)CCc1c[nH]c2cccc(O)c12` the value was “inactive”. Take `Oc1cc(Cl)c(Cl)c(Cl)c1`: the Potency result is “inactive”. To `CN(C)CCc1c[nH]c2ccc(O)cc12` belongs “inactive”; to `c1cc[c]([Sb]([c]2ccccc2)[c]2ccccc2)cc1`, “inactive”.

The values above are taken from PubChem BioAssay (Tox21).
